PubChem BioAssay (Tox21)
Records with an inconclusive call do not appear. A call without a number means that no potency is given here. Calls of active or inactive are those of the source. Calls follow the shape of the dose curve; as a rule, active = well fitted cell-killing curve with a large enough effect in the repeat runs; inconclusive = weak or mixed curves, or effect the other way; inactive = flat fitted curve, though single readings scatter.

Experiment: qHTS RealTime-Glo MT Cell Viability Assay in HEK293 cells - 32 hour (AID 1224868); also: nearly all actives have a fitted effect of over 50% in size
Details: RealTime-Glo luminescence; series mostly up to 76.8 µM
Text: National Center for Advancing Translational Sciences [NCATS]
NIH Chemical Genomics Center [NCGC]
U.S. Environmental Protection Agency [EPA]
National Institutes of Environmental Health Sciences [NIEHS]
National Toxicology Program [NTP]
U.S. Food and Drug Administration [FDA]
Measure of cell viability is critical in the cell-base assay. Analysis of cell viability is necessary for the characterization of cell responses to cytotoxic drugs and environmental stress. A RealTime-Glo MT Cell Viability Assay to monitor cell viability in real time of continues cell culture during 40 hours of compound treatment was used to screen Tox21 10K library compounds in Hek293 cells. The RealTime-Glo MT Cell Viability Assay is a nonlytic, homogeneous, bioluminescent method to measure cell viability in real time using a simple, plate-based method. The assay involves adding NanoLuc luciferase and a cell-permeant prosubstrate to cells in culture. Viable cells reduce the proprietary prosubstrate to generate a substrate for NanoLuc luciferase. This substrate diffuses from cells into the surrounding culture medium, where it is rapidly used by the NanoLuc Enzyme to produce a luminescent signal. The signal correlates with the number of viable cells, making the assay well suited for cytotoxicity studies.
Tox21 Assay Protocol Summary:
The mixture of Hek293 cell suspension and reagents were dispensed at 600cells/6 ul/well in 1536-well tissue culture treated black solid bottom plates using a Multidrop dispenser. After the assay plates were incubated at a 37 C/5% CO2 incubator for 5 hours, 23 nL of compounds dissolved in DMSO, positive and negative controls was transferred to the assay plate by a pintool work station. The plates were incubated at 37 C for 40 hours. The luminescence intensity were measured at 0h, 8h, 16h, 24h, 32h and 40h time points using ViewLux plate reader during compound treatment.
Potency is read from the fitted curve at half-maximal effect.

Q: For `CNN`, which Potency is on record?
A: Its Potency is “inactive”.

Q: With `N#Cc1sc2c(=O)c3ccccc3c(=O)c=2sc1C#N` as the compound, how does the Potency read?
A: The Potency was 17.4 µM (active).

Q: For `CCCCC/C=C\C/C=C\C/C=C\C/C=C\CCCC(=O)NCC(=O)O`, which Potency is on record?
A: The Potency was “inactive”.

Q: With `Cc1cnc2c(C(=O)O)c(Cl)ccc2c1` as the compound, how does the Potency read?
A: The Potency was “inactive”.

Q: For `CCC(C)Br` (stereo not given), which Potency is on record?
A: The Potency was “inactive”.

Q: For `c1ccc(N=NNc2ccccc2)cc1`, which Potency is on record?
A: Its Potency is “inactive”.

Q: For `O=S(=O)(NS(=O)(=O)C(F)(F)F)C(F)(F)F`, which Potency is on record?
A: Its Potency is 1.94 µM (active).

Q: For `Cc1ccc([N+](=O)[O-])[c]2c1[O][Hg]2`, which Potency is on record?
A: The Potency was 3.79 µM (active).

Q: Which Potency does the source give for `c1ccc(Nc2ccc(Nc3ccccc3)cc2)cc1` here?
A: The Potency was 21.8 µM (active).

Q: For `CCCCON=O`, which Potency is on record?
A: Its Potency is “inactive”.

Q: Which Potency does the source give for `CCN(CC)CCc1c[nH]c2ccccc12` here?
A: The Potency was “inactive”.

Q: Which Potency does the source give for `CCOP(=O)(Sc1ccccc1)Sc1ccccc1` here?
A: The Potency was “inactive”.

Q: With `CCCCCCC[CH2][Sn]([Cl])([Cl])[CH2]CCCCCCC` as the compound, how does the Potency read?
A: The Potency was “inactive”.

Q: With `O=[N+]([O-])c1ccccc1-c1ccccc1` as the compound, how does the Potency read?
A: Its Potency is “inactive”.

Q: Which Potency does the source give for `N#CC(C#N)=NNc1cccc(Cl)c1` here?
A: Its Potency is 4.9 µM (active).

Q: For `Cc1ccc(C)c2ccccc12`, which Potency is on record?
A: The Potency was “inactive”.

Q: For `CN(C)c1ccc(N)cc1`, which Potency is on record?
A: The Potency was 24 µM (active).

Q: Which Potency does the source give for `Oc1ccc2[nH]cc(CCCCN3CC=C(c4ccccc4)CC3)c2c1` here?
A: The Potency was 23.9 µM (active).

Q: Which Potency does the source give for `C=CCBr` here?
A: The Potency was “inactive”.

Q: With `C=CCOC(=O)c1ccccc1N` as the compound, how does the Potency read?
A: The Potency was “inactive”.

Q: For `Nc1c(Cl)c(Cl)c(Cl)c(Cl)c1Cl`, which Potency is on record?
A: The Potency was “inactive”.

Q: Which Potency does the source give for `O=[N+]([O-])c1cccc2cccc([N+](=O)[O-])c12` here?
A: Its Potency is “inactive”.

Q: Which Potency does the source give for `Brc1cccc(-c2ccccc2)c1` here?
A: The Potency was “inactive”.

Q: With `O=C(N[C@@H]1N=C(c2ccccc2F)c2cccc3c2N(CC3)C1=O)c1cc2ccccc2[nH]1` as the compound, how does the Potency read?
A: The Potency was “inactive”.

Q: With `CC(=O)[O][Pb]([c]1ccccc1)([c]1ccccc1)[c]1ccccc1` as the compound, how does the Potency read?
A: The Potency was 0.49 µM (active).

Q: For `O=C(O)[C@H](O)[C@@H](O)C(=O)O`, which Potency is on record?
A: Its Potency is “inactive”.

Q: For `COP(=S)(NC(C)C)Oc1ccc(C)cc1[N+](=O)[O-]` (stereo not given), which Potency is on record?
A: Its Potency is “inactive”.

Q: Which Potency does the source give for `Cc1c([N+](=O)[O-])c(C)c([N+](=O)[O-])c(C(C)(C)C)c1[N+](=O)[O-]` here?
A: Its Potency is “inactive”.

Q: With `[O-][Cl+3]([O-])([O-])O` as the compound, how does the Potency read?
A: Its Potency is “inactive”.

Q: With `ClCBr` as the compound, how does the Potency read?
A: The Potency was “inactive”.

Q: With `CCC[CH2][Sn]([CH2]CCC)([O]C(C)=O)[O]C(C)=O` as the compound, how does the Potency read?
A: Its Potency is 0.0783 µM (active).

Q: For `Clc1cc(Cl)c(-c2cc(Cl)c(Cl)cc2Cl)cc1Cl`, which Potency is on record?
A: Its Potency is “inactive”.

Q: For `Cc1c([N+](=O)[O-])cc2c(c1[N+](=O)[O-])C(C)(C)CC2(C)C`, which Potency is on record?
A: Its Potency is “inactive”.

Q: Which Potency does the source give for `O=S(=O)(O)F` here?
A: The Potency was “inactive”.

Q: Which Potency does the source give for `CNC(C)(C)Cc1ccccc1` here?
A: Its Potency is “inactive”.

Q: For `CCn1cc[n+](C)c1` (tested in a mixture with another compound), which Potency is on record?
A: Its Potency is “inactive”.

Q: For `O=[N+]([O-])c1ccc(Cl)c(Cl)c1Cl`, which Potency is on record?
A: The Potency was “inactive”.

Q: With `COCCC#N` as the compound, how does the Potency read?
A: The Potency was “inactive”.

Q: With `CCCN` as the compound, how does the Potency read?
A: The Potency was “inactive”.

Q: With `FC(F)C(F)(F)OCC(Cn1cncn1)c1ccc(Cl)cc1Cl` (stereo not given) as the compound, how does the Potency read?
A: Its Potency is 21.7 µM (active).
